Measured values: PubChem BioAssay (Tox21)
Inconclusive results are not listed. Activity calls are given as the source filed them. Unless noted, the call rests on the fitted dose curve; in most records, active means well fitted curve in the direction sought with a large enough effect in the repeat runs; inconclusive means weak or mixed curves; inactive means no such curve, though single readings can be large; an effect the other way counts as inactive or inconclusive.

Legend:
[1] = qHTS assay to identify small molecule agonists of the RXR signaling pathway - cell viability counter screen (AID 1159529);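 further: HEK 293T cells carrying an RXR-alpha UAS beta-lactamase reporter; nearly all actives have a fitted effect of over 50% in size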
Summary of the method: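 Viability read-out for the RXR-alpha agonist qHTS: luminescent CellTiter-Glo signal after 30 min at RT. HEK 293T bla reporter cells, 2% charcoal-stripped FBS, 16 hr compound incubation; tetraoctyl ammonium bromide as cytotoxic control.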

[2] = qHTS assay to identify small molecule antagonists of the retinoid acid receptor (RAR) signaling pathway - cell viability counter screen (AID 1159551); further: nearly all actives have a fitted effect of over 35% in size
Summary of the method: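 Following overnight attachment, C3RL4 reporter cells received DMSO-dissolved compounds and then retinol (1 uM final). Six hours later at 37 C, ATP content was measured by CellTiter-Glo luminescence.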

[3] = qHTS assay to identify small molecule antagonists of the retinoic acid receptor (RAR) signaling pathway (AID 1159552; further: nearly all actives have a fitted effect of over 50% in size)
Summary of the method: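 Using a RARE-driven luciferase construct in C3RL4 cells, retinol at 1 uM final provided the agonist stimulus while compounds were co-applied. After 6 hours at 37 C, luminescence was recorded to flag inhibitors of retinol signaling.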

[4] = qHTS assay to identify small molecule antagonists of the estrogen related receptor (ERR) signaling pathway from Tox21 library - cell viability counter screen (AID 1224834); further: nearly all actives have a fitted effect of over 30% in size
Summary of the method: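 Viability readout (CellTiter-Fluor fluorescence, 30 min at 37 C) multiplexed with the ERR assay; cells treated 17.5 h at 37 C with compounds delivered in DMSO.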

[5] = target: Luciferin 4-monooxygenase (Photinus pyralis) (UniProt P08659); experiment: qHTS assay to identify small molecule inhibitors of firefly luciferase (AID 1224835); further: nearly all actives have a fitted effect of over 25% in size
Sequence of Luciferin 4-monooxygenase (Photinus pyralis) (P08659 whole entry, looked up): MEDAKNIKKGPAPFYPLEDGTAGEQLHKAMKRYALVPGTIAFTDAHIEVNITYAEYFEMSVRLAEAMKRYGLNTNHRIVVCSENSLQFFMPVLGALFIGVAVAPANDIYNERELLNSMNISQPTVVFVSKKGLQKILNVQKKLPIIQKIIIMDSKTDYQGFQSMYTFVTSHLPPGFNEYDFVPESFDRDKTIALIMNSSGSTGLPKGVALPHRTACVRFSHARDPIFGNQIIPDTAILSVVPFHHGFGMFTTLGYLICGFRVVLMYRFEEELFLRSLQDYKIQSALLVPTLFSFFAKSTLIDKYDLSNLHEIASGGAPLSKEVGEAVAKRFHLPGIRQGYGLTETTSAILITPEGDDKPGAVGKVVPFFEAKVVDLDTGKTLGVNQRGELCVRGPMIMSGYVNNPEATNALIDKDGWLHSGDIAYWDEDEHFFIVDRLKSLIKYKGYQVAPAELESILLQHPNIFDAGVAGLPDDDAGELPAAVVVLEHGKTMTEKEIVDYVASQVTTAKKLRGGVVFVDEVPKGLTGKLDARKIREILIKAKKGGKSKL
Summary of the method: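 Biochemical qHTS: compounds run as interplate titrations against purified firefly enzyme, with D-luciferin and ATP each at its KM concentration. Light output recorded by CCD imaging.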

[6] = qHTS assay to identify small molecule agonists of the constitutive androstane receptor (CAR) signaling pathway - cell viability counter screen (AID 1224836); further: nearly all actives have a fitted effect of over 45% in size
Summary of the method: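 Multiplexed viability check: HepG2-CYP2B6-hCAR cells, 15-point compound dosing, 0.75 uM PK11195 final, 23 h at 37 C, CellTiter-Fluor fluorescence.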

[7] = qHTS assay to identify small molecule antagonists of the constitutive androstane receptor (CAR) signaling pathway - cell viability counter screen (AID 1224837); further: nearly all actives have a fitted effect of over 45% in size
Summary of the method: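 Fluorescence from CellTiter-Fluor served as the viability signal. Human hepatoma HepG2 cells stably bearing hCAR and CYP2B6-2.2kb received compound plus CITCO (50 nM final) for 23 hr.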

[8] = qHTS assay to identify small molecule antagonists of the estrogen related receptor signaling pathway with the pleiotropic PPARgamma coactivator (PGC) from Tox21 10K library - cell viability counter screen (AID 1224840; active means well fitted cell-killing curve with a large enough effect in the repeat runs, not every such curve was filed as active; further: nearly all actives have a fitted effect of over 40% in size)
Summary of the method: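 Compounds in DMSO, alongside positive and negative controls, were pinned onto PGC/ERR cells (2,000 per well). Exposure lasted 17.5 hours at 37 C, followed by a 30-minute CellTiter-Fluor incubation and fluorescence reading.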

[9] = target: Thyrotropin receptor (Homo sapiens) (UniProt P16473); experiment: qHTS assay to identify small molecule agonists of the thyroid stimulating hormone receptor (TSHR) signaling pathway (AID 1224843; calls by dose curve; further: nearly all actives have a fitted effect of over 45% in size)
Sequence of Thyrotropin receptor (Homo sapiens) (P16473 whole entry, looked up): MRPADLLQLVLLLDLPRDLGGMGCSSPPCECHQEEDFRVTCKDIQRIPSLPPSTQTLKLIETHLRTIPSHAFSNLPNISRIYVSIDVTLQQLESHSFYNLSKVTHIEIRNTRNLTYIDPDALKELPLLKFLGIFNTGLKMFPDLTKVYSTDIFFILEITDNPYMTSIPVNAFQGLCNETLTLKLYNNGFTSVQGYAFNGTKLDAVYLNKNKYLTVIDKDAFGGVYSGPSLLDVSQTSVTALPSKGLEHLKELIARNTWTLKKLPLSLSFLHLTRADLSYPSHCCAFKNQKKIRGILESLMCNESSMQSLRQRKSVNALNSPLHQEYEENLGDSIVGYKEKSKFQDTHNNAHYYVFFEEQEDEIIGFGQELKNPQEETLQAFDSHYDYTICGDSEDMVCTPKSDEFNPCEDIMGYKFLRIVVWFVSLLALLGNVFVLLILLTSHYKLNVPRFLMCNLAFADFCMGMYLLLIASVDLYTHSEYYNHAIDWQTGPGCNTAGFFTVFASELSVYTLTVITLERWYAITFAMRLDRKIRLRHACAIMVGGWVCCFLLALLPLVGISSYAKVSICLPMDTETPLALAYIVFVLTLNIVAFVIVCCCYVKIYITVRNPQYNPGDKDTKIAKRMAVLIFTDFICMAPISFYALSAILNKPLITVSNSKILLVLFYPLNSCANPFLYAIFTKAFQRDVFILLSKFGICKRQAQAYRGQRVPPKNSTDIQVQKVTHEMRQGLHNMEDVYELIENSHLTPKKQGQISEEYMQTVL
Summary of the method: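 Steps: seed 800 TSHR-HEK293 cells per well; add test compound and hold 30 min at ambient temperature; dispense cAMP-d2 then anti-cAMP cryptate; incubate 1 h at ambient; measure fluorescence intensity.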

[10] = qHTS assay to identify small molecule agonists of the hypoxia (HIF-1) signaling pathway - cell viability counter screen (AID 1224844; calls by dose curve; further: nearly all actives have a fitted effect of over 50% in size)
Summary of the method: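 Luminescent ATP content (CellTiter-Glo, 30 min, room temperature) served as the viability measure in HRE-bla ME-180 cells exposed to compounds for 17 hrs in low-serum medium (0.5% dialyzed FBS).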

[11] = qHTS assay to identify small molecule agonists of H2AX (AID 1224845; active means well fitted activation curve with a large enough effect in the signal ratio in the repeat runs, not every such curve was filed as active; the % refers to the signal ratio)
Summary of the method: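 Wild-type CHO-K1 cells, plated overnight, exposed 3hr at 37C to 15 concentrations (0.76% DMSO final). Lysed, then HTRF anti-pH2AX (S139) cryptate and anti-H2AX-d2 antibodies, 24 hr room temperature; 665/620 nm emission read.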

[12] = qHTS assay to identify small molecule agonists of the hypoxia (HIF-1) signaling pathway (AID 1224846; active means well fitted activation curve with a large enough effect in the signal ratio in the repeat runs, not every such curve was filed as active; the % refers to the signal ratio)
Summary of the method: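 Measured by blue/green FRET after loading CCF4-AM: beta-lactamase expressed from a hypoxia response element in ME-180 cells. Test agents were delivered in DMSO and left 17 hrs; cells had been plated 5 hrs earlier in low-serum (0.5% dialyzed FBS) medium.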

[13] = target: Nuclear receptor subfamily 1 group I member 3 (Homo sapiens) (UniProt Q14994); experiment: qHTS assay to identify small molecule antagonists of the constitutive androstane receptor (CAR) signaling pathway (AID 1224838);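 further: HepG2 cells stably expressing hCAR with CYP2B6 luciferase reporter stimulated by CITCO; nearly all actives have a fitted effect of over 40% in size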
Sequence of Nuclear receptor subfamily 1 group I member 3 (Homo sapiens) (Q14994 whole entry, looked up): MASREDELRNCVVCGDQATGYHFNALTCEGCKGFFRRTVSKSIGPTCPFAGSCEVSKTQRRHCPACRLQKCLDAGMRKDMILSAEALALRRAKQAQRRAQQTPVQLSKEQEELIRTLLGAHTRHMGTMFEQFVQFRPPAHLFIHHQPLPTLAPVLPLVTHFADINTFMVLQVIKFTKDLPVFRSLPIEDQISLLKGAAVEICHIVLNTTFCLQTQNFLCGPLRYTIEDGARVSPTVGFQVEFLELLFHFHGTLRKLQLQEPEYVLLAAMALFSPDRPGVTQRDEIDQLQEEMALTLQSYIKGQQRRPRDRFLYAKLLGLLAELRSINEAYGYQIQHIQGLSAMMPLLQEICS
Summary of the method: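 Quantitative HTS in double-stable HepG2-CYP2B6-hCAR cells. After 4 h plating, cells get compound (15 concentrations) and CITCO at 50 nM final, incubate 24 h at 37 C, then ONE-Glo luminescence is read.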

[14] = qHTS assay to identify small molecule agonists of H2AX - cell viability counter screen (AID 1224847; calls by dose curve; further: top concentration of the series differs between compounds; nearly all actives have a fitted effect of over 30% in size)
Summary of the method: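 After overnight plating of 1000 CHO-K1 cells per well, a 15-concentration compound series was applied for 3 hr at 37C. Luminescence from CellTiter-Glo, read following 30 min at room temperature, reflected cell viability.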

[15] = target: Nuclear receptor subfamily 1 group I member 3 (Homo sapiens) (UniProt Q14994); experiment: qHTS assay to identify small molecule agonists of the constitutive androstane receptor (CAR) signaling pathway (AID 1224839);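 further: HepG2 cells stably carrying human CAR and a CYP2B6 luciferase reporter; nearly all actives have a fitted effect of over 15% in size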
Summary of the method: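 Using human hepatoma HepG2 cells engineered with hCAR and a CYP2B6-2.2kb reporter, 15-concentration compound series were incubated 24 h alongside PK11195 at 0.75 uM final, with luminescence quantified afterwards.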

[16] = qHTS assay to identify small molecule agonists of the retinoic acid receptor (RAR) signaling pathway (AID 1159553); conditions: C3RL4 RARE luciferase reporter, agonist, 6 h; activation: at 73.3 µM (top of the series)
Summary of the method: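 Cell line C3RL4, RARE luciferase reporter. Treatment: compounds in DMSO, 6 hr, 37 C, 5% CO2, after overnight plating. Detection: luminescence, 30 min RT after reagent.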

[17] = qHTS assay to identify small molecule antagonists of the estrogen related receptor signaling pathway with the pleiotropic PPARgamma coactivator (PGC) from Tox21 10K library (AID 1224841; call rule not given here; further: actives are mostly falling curves and most rising ones were filed inactive; nearly all actives have a fitted effect of over 50% in size)
Summary of the method: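 Compound exposure ran 18 hours at 37 C in PGC/ERR cells (2,000/well) that had first rested 6 hours in a 37 C/5% CO2 incubator. Luciferase activity was then detected with One-Glo after a 30-minute room-temperature step.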

[18] = qHTS assay to identify small molecule agonists of the estrogen related receptor signaling pathway with the pleiotropic PPARgamma coactivator (PGC) from Tox21 10K library (AID 1224842); further: nearly all actives have a fitted effect of over 15% in size
Summary of the method: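 PGC/ERR reporter cell line, 2,000 cells per well, incubated 6 h at 37 C before 23 nL compound in DMSO was added. After 18 h at 37 C, One-Glo luminescence read following 30 min at room temperature.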

[19] = qHTS assay to identify small molecule antagonists of the estrogen related receptor (ERR) signaling pathway from Tox21 library (AID 1224848); further: nearly all actives have a fitted effect of over 50% in size
Summary of the method: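 Luminescent reporter read-out (ONE-Glo) from NTP's ERR cell line after 18 h treatment at 37 C with DMSO-dissolved Tox21 compounds; cells pre-plated 6 h beforehand at 2,000 per well.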

[20] = qHTS assay to identify small molecule agonists of the estrogen related receptor (ERR) signaling pathway from Tox21 library (AID 1224849; calls by dose curve; further: nearly all actives have a fitted effect of over 15% in size)
Summary of the method: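 We plated ERR reporter cells, waited 6 h, added compounds in DMSO by pin tool and incubated them 18 h at 37 C. ONE-Glo was then added and luminescence read after 30 min.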

Measured: Potency

C=C(C)C(=O)OC1CC(C)CC(C)(C)C1 (stereo not drawn)
not listed: [13] | [14] | [15] | [16] | [17] | [18] | [19] | [20]
inactive: all other assays above

Nc1cc(Cl)cc(S(=O)(=O)O)c1O
not listed: [9] | [11] | [15] | [16] | [17] | [18] | [19] | [20]
inactive: all other assays above

CO[Si](CCCS)(OC)OC
not listed: [12] | [13] | [15] | [16] | [17] | [18] | [19] | [20]
inactive: all other assays above

O=S(=O)(O)SSS(=O)(=O)O
not listed: [5] | [16] | [17] | [18] | [19] | [20]
inactive: all other assays above

CCC(O)C(C)(C)C (stereo not drawn)
inactive: [1] | [2] | [3] | [16] | [6] | [7] | [8] | [10] | [11] | [12] | [14]

CCN1CN(CC)CN(CC)C1
inactive: [1] | [2] | [3] | [16] | [6] | [7] | [8] | [9] | [10] | [11] | [12]

Cc1ccc(S(=O)(=O)NC(=O)NC2CCCCCCC2)cc1
inactive: [1] | [2] | [3] | [5] | [6] | [7] | [8] | [9] | [10] | [12] | [14]

Nc1cc(S(=O)(=O)O)ccc1S(=O)(=O)O
inactive: [1] | [2] | [3] | [5] | [6] | [7] | [10] | [12] | [14]

NC(=O)NNC(N)=O
not listed: [13] | [15] | [16]
inactive: all other assays above

CC(=O)OCCCc1ccccc1
not listed: [8] | [12] | [13] | [15] | [16]
inactive: all other assays above

CCOC(=O)OCC/C(SC(=O)OCC)=C(\C)N(C=O)Cc1cnc(C)nc1N
not listed: [8] | [13] | [15] | [16] | [17] | [18] | [19] | [20]
inactive: all other assays above

O=C1CC[C@H](C(=O)N2CCCCC2)N1
not listed: [13] | [15] | [16] | [17] | [18] | [19] | [20]
inactive: all other assays above

O=C(O)C(=O)Nc1cccc(-c2nn[nH]n2)c1
not listed: [10] | [13] | [16] | [17] | [18] | [19] | [20]
inactive: all other assays above

COCC(=O)Nc1c(I)c(C(=O)NCC(O)CO)c(I)c(C(=O)N(C)CC(O)CO)c1I (stereo not drawn)
inactive: [1] | [2] | [3] | [5] | [6] | [7] | [9] | [10] | [11] | [14]

CC(C)(c1ccc(Oc2ccc3c(c2)C(=O)OC3=O)cc1)c1ccc(Oc2ccc3c(c2)C(=O)OC3=O)cc1
not listed: [5] | [9] | [14] | [15] | [16]
inactive: all other assays above

O=C(O)c1ccc(OCCN2CCCCC2)cc1
not listed: [9] | [13] | [15] | [16]
inactive: all other assays above

C[N+](C)(C)CC(O)CCl (stereo not drawn)
inactive: [1] | [2] | [3] | [6] | [7] | [8] | [9] | [10] | [12] | [14]
